Peg3 promoter – reduces Peg3 promoter-driven luciferase expression in HeLa. HeLa PEG-Prom luciferase reporter, luminescence, overnight. 1.7% of 360,000 active. inhibition, % at 20 µM;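 active = inhibition of at least 50% at 20 µM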
TWEAK-Fn14 inh – TWEAK-Fn14 signaling inhibition; TWEAK-stimulated Fn14 reporter cells, luciferase luminescence, 8 h; inhibition, % at 10 µM; 2% of 360,000 active; in the data active = inhibition above about 50%
TROY signal inh – blocks TROY-dependent signaling in reporter cells. Q293 LMP1-TROYcd NF-kB luciferase reporter, 4 h. 0.98% of 360,000 active. inhibition, % at 10 µM. AID 1347056;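 active = compounds whose plate-normalised and pattern-corrected inhibition of the luciferase reporter signal at the single screening dose is 50% or more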
HIF-2a inh – HIF-2a inhibition; 786-0 RCC cells HIF-2a reporter, luciferase luminescence, overnight; inhibition, % at 18.8 µM; 0.72% of 360,000 active;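 active = inhibition of the luminescence signal of 40% or more relative to plate controls, in a single-dose primary screen at 18.75 µM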
CF NFkB block – cystic fibrosis NF-kB activation inhibition | KKLEB NF-kB-GFP reporter, PAF-induced, GFP fluorescence overnight | inhibition, % at 5 µM | 0.86% of 360,000 active | AID 588850;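 active = at least 50% inhibition at 5 µM, scaled per plate between neutral and stimulator controls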;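 note: PAF is a Pseudomonas aeruginosa culture filtrate used as stimulus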
KKLEB tox – reduces viability of KKLEB cystic fibrosis airway cells. KKLEB CF airway cells viability, ATPlite luminescence, overnight; hits give low values; cells stimulated with P. aeruginosa culture filtrate. 0.36% of 360,000 active. activity change (cytotoxicity), % at 5 µM;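 active = corrected activity change at or below -50% at 5 µM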
Each line names hits and unclear results; the compound was inactive in the other large screens. In the library only some 4% were active in any assay of this set; here they are far more common.

Cc1nn(C2CCS(=O)(=O)C2)c(Cl)c1/C=C/C(=O)OCC(=O)c1c[nH]c2ccccc12 (stereo not drawn)	none
Cc1c(CCC(=O)N[C@@H](C)C(=O)O)c(=O)oc2cc3oc4c(c3cc12)CCCC4	HIF-2a inh 75.7
COc1ccccc1CC1(C)C(=O)Nc2c(Cl)cccc21 (stereo not drawn)	none
O=C(NCC1CCCO1)c1ccc(NC(=O)c2cc(F)c(F)cc2Cl)cc1 (stereo not drawn)	none
CC(C)=CCc1cc([C@@H]2CC(=O)c3ccc(O)c(CC=C(C)C)c3O2)ccc1O	TWEAK-Fn14 inh 57.8
COc1ccc(-c2c(C(F)(F)F)[nH]n3c(=O)cc(-c4ccccc4)nc23)cc1	TROY signal inh 51
O=C(NCCCl)Nc1cc([N+](=O)[O-])ccc1Cl	TROY signal inh 62
COc1ccc(-n2ncc3c(NCCN4CCOCC4)ncnc32)cc1	TWEAK-Fn14 inh 59, TROY signal inh 53
CN(CC(=O)Nc1ccc(Cl)c(Cl)c1)C(=O)CNC(=O)Cc1ccccc1	none
COc1ccc(/C=N/NC(=O)c2cccnc2)cc1COc1ccc([N+](=O)[O-])c(C)c1	TROY signal inh 55
COc1ccc(NS(=O)(=O)c2ccc3c(c2)NC(=O)C(C)S3)cc1 (stereo not drawn)	none
NS(=O)(=O)c1ccc(CCNc2ccn3nc(-c4cccc(C(F)(F)F)c4)cc3n2)cc1	TWEAK-Fn14 inh 80, TROY signal inh 66
C=CC[C@H](CC(=O)N(CCO)Cc1ccccc1)C(=O)NC[C@H](OC(=O)[C@@H](CC=C)Cc1ccc(F)cc1)c1ccccc1	Peg3 promoter 60
Cc1cccnc1C1=NOC(Cc2ccccc2)C(=O)N1C (stereo not drawn)	none
O=C(Nc1cccc(NC(=O)c2ccc([N+](=O)[O-])o2)c1)c1ccco1	Peg3 promoter 57.2
COc1ccccc1OCCn1cc(C(=O)O)c2ccccc21	TWEAK-Fn14 inh 62.8
CCOC(=O)c1ccc(NC(=O)c2cccc(S(=O)(=O)N3c4ccccc4CC3C)c2)s1 (stereo not drawn)	TWEAK-Fn14 inh 54
N=c1c(C(=O)NC2CCCCC2)cc2c(=O)n3ccccc3nc2n1Cc1ccco1	TWEAK-Fn14 inh 85.5
CN1C(=O)CSC1=Nc1cccc(Cl)c1	none
c1ccc(COc2ncnc3c2ncn3CCCNC2CCN(Cc3ccccc3)CC2)cc1	Peg3 promoter 61.4
CC(C)(C)c1ccc(C(=O)NCCC(=O)Nc2ccc3c(c2)OCCO3)cc1	TWEAK-Fn14 inh 67, TROY signal inh 65
CNC(=O)Nc1ccccc1C(=O)NCc1ccccc1	TWEAK-Fn14 inh 62.2
O=C(NC(c1ccc(F)cc1)c1ccc2ccccc2n1)C1CCN(CCOc2ccc(Cl)cc2)CC1 (stereo not drawn)	Peg3 promoter 95.7
COc1ccccc1CNS(=O)(=O)c1cc(CN2C(=O)c3cccnc3C2=O)ccc1OC	none
CC(C)Sc1nc(SCC(=O)O)c2c3c(sc2n1)COC(C)(C)C3	none
Cc1ccc(S(=O)(=O)/N=C2\C=C(Nc3cccc(C(=O)O)c3)C(=O)c3ccccc32)c(C)c1	TWEAK-Fn14 inh 93, CF NFkB block 92
O=C(Nc1ccc(F)cc1)C(c1cc2ccccc2o1)N1CCN(c2cccc(C(F)(F)F)n2)CC1 (stereo not drawn)	none (no result: Peg3 promoter, TWEAK-Fn14 inh, TROY signal inh, CF NFkB block, KKLEB tox)
COc1ccc2[nH]c(-c3ccc(C)cc3)cc(=O)c2c1	TWEAK-Fn14 inh 75
O=C(CNc1cccc2ccccc12)N/N=C/c1ccc(C(=O)O)cc1	none
Cc1nc2ccccn2c1C(=O)N=Nc1c(O)n(CCC(C)C)c2ccccc12	Peg3 promoter 107.1, TWEAK-Fn14 inh 68.6
c1cnc2ccc(C(c3nnnn3C3CCCC3)N3CCN(c4nc5ccccc5s4)CC3)cc2c1 (stereo not drawn)	none
COc1ccc(OC)c(-c2cc(C(=O)Nc3sc4c(c3C#N)CCC(C)C4)c3ccccc3n2)c1 (stereo not drawn)	KKLEB tox -52
CCCCN(S(=O)(=O)c1ccccc1)S(=O)(=O)c1ccccc1	none
COc1cc(C(=O)N/N=C/c2ccc(OC(=O)c3cccc(C)c3)cc2)ccc1O	TROY signal inh 51
CCN(CC)CCCNC(=O)c1ccc2c(Cl)c3c(nc2c1)CCCC3	Peg3 promoter 61
CC12CCC(=O)C=C1CCC1C2CCC2(C)C1CC[C@]2(O)C(=O)CO (stereo partly drawn)	none
Cc1ccc(CS(=O)(=O)c2ccc(C(=O)N3CCN(c4ccccn4)CC3)cc2[N+](=O)[O-])cc1	TWEAK-Fn14 inh 50.3
COc1ccc(NC(=S)N2CCc3ccccc32)cc1OC	none
COc1cc(CNCCN2CCOCC2)ccc1OCc1ccccc1Cl	TWEAK-Fn14 inh 101.1 (no result: TROY signal inh)
CC1=C(C)/C(=N\OS(=O)(=O)c2ccc(C)cc2)C=CC1=O	Peg3 promoter 106.1, TWEAK-Fn14 inh 92.6, HIF-2a inh 88.0, CF NFkB block 71.5
CCOC(=O)c1cccc(C2=CC(=O)C[C@H](c3ccc(Cl)cc3)C2)c1	none
COc1cc(OC)cc(-c2nc3ccccc3c(=O)n2OC(=O)c2ccccc2C)c1	Peg3 promoter 53.0
CCCCn1c(O)c2n(c1=O)Cc1ccccc1N=C2c1ccccc1	none
CCn1nccc1NC(=O)c1csc([C@H]2C[C@H](O)[C@@H](CO)O2)n1	none
COc1ccc(NC(=O)C2Cc3c(-c4ccccc4Oc4ccccc4)ccnc3O2)cc1 (stereo not drawn)	none
COc1ccc2c(c1)-c1c(ssc1=S)C(C)(C)N2C(=O)CSC1=NCCS1	none
CCCc1nc(NCc2ccco2)c(C#N)c2c1COC(C)(C)C2	TWEAK-Fn14 inh 74 (no result: TROY signal inh)
CCN(Cc1ccccc1)C(=O)CCS(=O)(=O)c1ccc2c(c1)n(C)c(=O)c(=O)n2C	none
CCC(C)(C)NC(=O)CN(C(=O)c1snc(C(N)=O)c1N)c1ccc2c(c1)OCCO2	none
COc1ccc(NC(=O)C23CC4CC(CC(Cl)(C4)C2)C3)cc1S(=O)(=O)N1CCOCC1	none
COc1ccc(/C=C/c2cc(C(=O)O)c3ccccc3n2)cc1	TWEAK-Fn14 inh 77.0
Cc1cc(NC(=O)CSc2nc(C(C)C)nc3sc(C)c(C)c23)no1	none
NC(=O)C1CCN(C2=C(NS(=O)(=O)c3ccccc3)C(=O)c3ccccc3C2=O)CC1	none
COc1cccc(CN(C(=O)Cc2c[nH]c3ccccc23)C(C(=O)NC2CCCCC2)c2cccs2)c1 (stereo not drawn)	TWEAK-Fn14 inh 52.9
Oc1c(CN2CCOCC2)cc(CN2CCOCC2)c(O)c1O	TWEAK-Fn14 inh 52
C=CCn1c(O)c(C2=c3ccccc3=NC2=O)c2ccccc21	HIF-2a inh 45.2
COc1ccc(N2CCN(S(=O)(=O)CCNC(=O)c3cccs3)CC2)cc1	none
COc1ccc(/C=C/C(=O)Nc2ccccc2C(=O)O)cc1OC	TWEAK-Fn14 inh 98.5, TROY signal inh 84.2
Cc1ccnc(NC(=O)c2ccc([N+](=O)[O-])s2)c1	none
CC1(C)Cc2c(C#N)c(SCCOc3ccccc3)nc(N3CCOCC3)c2CO1	TWEAK-Fn14 inh 53
CCOC(=O)Cc1csc(N/N=C\c2ccc(N(C)C)cc2)n1	TWEAK-Fn14 inh 72.8
COc1ccc(C(=O)c2ccccc2)c2c(O)ccc(C(=O)c3ccccc3)c12	TWEAK-Fn14 inh 57.1

Screens from PubChem BioAssay.
